Compound activity: PubChem BioAssay, National Center for Advancing Translational Sciences (NCATS)
The list is not random: actives were taken first. Their share in the collection is about 1.4%.
EPAC2 antag – antagonists of human EPAC2. 360,000 compounds, 0.18% hits. AID 720708. Potency, µM (titrated, usually from 114 µM), most hits filed as inhibitors. EPAC2 GEF exchange of Rap1B-BODIPY-GDP, fluorescence. Q8WZA2; further: nearly all actives have a fitted effect of over 45% in size
Target sequence (Q8WZA2 whole entry, looked up): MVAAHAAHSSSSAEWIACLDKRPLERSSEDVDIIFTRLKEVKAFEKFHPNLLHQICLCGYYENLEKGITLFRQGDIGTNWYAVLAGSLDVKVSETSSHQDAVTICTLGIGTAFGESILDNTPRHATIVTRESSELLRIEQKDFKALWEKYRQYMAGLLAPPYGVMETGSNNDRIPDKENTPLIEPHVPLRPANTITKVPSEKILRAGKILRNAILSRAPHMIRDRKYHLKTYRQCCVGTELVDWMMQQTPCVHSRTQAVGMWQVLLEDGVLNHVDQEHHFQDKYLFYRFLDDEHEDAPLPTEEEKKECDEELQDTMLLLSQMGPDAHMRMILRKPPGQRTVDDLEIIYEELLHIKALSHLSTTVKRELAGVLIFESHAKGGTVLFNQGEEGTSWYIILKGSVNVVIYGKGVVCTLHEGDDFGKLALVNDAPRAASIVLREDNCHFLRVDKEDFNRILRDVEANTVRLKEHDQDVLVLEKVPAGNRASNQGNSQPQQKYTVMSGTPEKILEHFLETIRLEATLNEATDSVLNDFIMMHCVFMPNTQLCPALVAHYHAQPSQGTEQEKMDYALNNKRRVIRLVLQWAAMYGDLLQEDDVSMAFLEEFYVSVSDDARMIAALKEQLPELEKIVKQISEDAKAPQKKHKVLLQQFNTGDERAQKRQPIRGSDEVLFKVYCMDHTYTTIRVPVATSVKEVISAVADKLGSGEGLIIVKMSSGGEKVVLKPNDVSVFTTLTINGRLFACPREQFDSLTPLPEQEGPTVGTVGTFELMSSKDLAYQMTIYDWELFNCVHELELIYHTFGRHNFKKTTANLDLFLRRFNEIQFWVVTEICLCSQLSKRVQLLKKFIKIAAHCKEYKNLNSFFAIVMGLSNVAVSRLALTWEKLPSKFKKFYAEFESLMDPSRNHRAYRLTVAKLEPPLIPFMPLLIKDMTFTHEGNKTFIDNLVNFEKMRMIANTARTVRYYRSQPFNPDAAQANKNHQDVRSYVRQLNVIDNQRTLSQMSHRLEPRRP
hERG WT inh – KCNH2 (human, wildtype) channel inhibition. Q12809. U2OS, BacMam KCNH2, thallium flux FluxOr; hits give low values. activity change, % at 1.84 µM. 340,000 compounds, 0.37% hits. AID 720551;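 active means maximum activity change below -70%; inconclusive means maximum activity change between -70% and -50%; inactive means maximum activity change above -50%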
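U2OS cells were transduced with wild-type KCNH2 virus (2.03 x 10^8 / mL) for 4 h at room temperature, then cultured overnight at 37 C. Thallium flux was read with FluxOr dye. Rate constants were normalized to DMSO controls.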
EPAC1 ag – activates human EPAC1 exchange factor. O95398. EPAC1 agonist qHTS, biochemical assay; response scale: 100% = response to 6.5 mM cAMP. Potency, µM (titrated, usually from 154 µM), usual class: activators. 360,000 compounds, 0.073% hits; further: nearly all actives have a fitted effect of over 60% in size
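Fluorescent GDP-exchange assay: 100 nM EPAC1 with 250 nM Rap1B preloaded with BODIPY-GDP and 50 uM GDP; compounds tested as concentration series, 5 min at room temperature, then read every 5 min for 30 min (ex 480/em 540 nm); normalized to 6.5 mM cAMP.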
KCNH2 3.1 block – inhibitors of human KCNH2 3.1 potassium channel isoform. U2OS KCNH2 3.1, thallium flux FluxOr; hits give low values. activity change, % (tested at about 1.8 µM). 340,000 compounds, 0.95% hits;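 active means maximum activity change below -70%; inconclusive means maximum activity change from -70% to -50%; inactive means maximum activity change above -50%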;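 further: thallium influx rate constant from kinetic fluorescence after stimulation buffer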
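Steps: virus added to U2OS suspension (4 h, RT, dark); medium with 10% FBS added, cells plated, 37 C overnight; FluxOr/Red40 loading buffer 45 min RT; stimulation buffer, 2 min kinetic read; rate constant normalized.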
EPAC2 agonist – EPAC2 (human) agonism; Q8WZA2; EPAC2 activation, biochemical qHTS; response scale: 100% = 6.5 mM cAMP response; Potency, µM (series often up to 154 µM), hits mostly activators; 360,000 compounds, 0.079% hits; further: nearly all actives have a fitted effect of over 50% in size
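Compounds were titrated in qHTS against a Rap1B-BODIPY-GDP (250 nM) complex with EPAC2 (100 nM) and GDP (50 uM). BODIPY-GDP release tracked at 480/540 nm over 30 min at room temperature, normalized to 6.5 mM cAMP.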
EPAC1 antagonist – blocks human EPAC1 exchange factor; O95398; EPAC1 GEF assay, Rap1b-BODIPY-GDP exchange fluorescence; Potency, µM (doses to about 115 µM), usual class: inhibitors; 360,000 compounds, 0.14% hits; further: nearly all actives have a fitted effect of over 50% in size
Hits are given with their value; – = inactive; ? = inconclusive; · = no result shown. Unless noted, the call rests on the fitted dose curve; in most records, active means well fitted curve in the direction sought with a large enough effect; inconclusive means small, poorly fitted or top-dose-only effect, or another doubt; inactive means no such curve, though single readings can be large; an effect the other way counts as inactive or inconclusive.

SMILES	EPAC2 antag	hERG WT inh	EPAC1 ag	KCNH2 3.1 block	EPAC2 agonist	EPAC1 antagonist
CCCCCCCC(=O)N/N=C/c1ccc(Br)cc1	–	–	–	-82	–	?
CCOc1ccc(CN2CCN(c3ncnc4scc(-c5ccccc5)c34)CC2)cc1	–	-141	–	-116	–	–
Cc1ccc(OCC(=O)Nc2c(C)ccc3nsnc23)cc1	–	–	–	–	–	–
Clc1ccc(C2Nc3cccc4cccc(c34)N2)c(Cl)c1	10µM	–	–	–	–	–
Cc1ccc2nc3sc(C(=O)NCc4ccco4)c(N)c3cc2c1	–	–	100µM	–	–	–
O=[N+]([O-])c1ccc2cn(C3OC(CO)C(O)C3O)nc2c1 (stereo not given)	–	–	–	–	–	–
COc1ccc(S(=O)(=O)N2CCC[C@H]2C(=O)N2CCC[C@H]2C(=O)NCc2ccccc2)cc1C	47µM	·	–	·	–	–
COc1cc(NC(=S)NCCC(c2ccccc2)c2ccccc2)cc(OC)c1	–	–	89µM	–	–	–
C[C@@H]1CN([C@H](C)CO)C(=O)CCCn2cc(nn2)CO[C@H]1CN(C)C(=O)c1ccccc1	–	·	–	·	–	?
COc1ccc(NC(=O)c2cc(C3CCCCN3S(=O)(=O)c3ccc(F)cc3F)on2)c(C)c1 (stereo not given)	–	·	–	·	–	–
Cc1cc(N2CCN(C)CC2)nc2ccc(NC(=S)N3CCN(c4ccccn4)CC3)cc12	–	–	–	–	–	–
COc1cc(NS(=O)(=O)c2ccc(Nc3nc(-c4ccccc4)cs3)cc2)nc(OC)n1	–	–	–	–	–	79µM
O=C(N/N=C/c1ccccn1)c1ccc(NC(=O)c2cccc([N+](=O)[O-])c2)cc1	?	–	–	-71	–	–
Cc1cc(Sc2nnc(/N=C/N(C)C)s2)c2ccccc2n1	–	–	–	–	–	–
CCN1CCN(C2=CC3=CC(=C(C#N)C#N)CCC3CC2)CC1 (stereo not given)	–	–	50µM	–	25µM	–
O=c1c(O)cccc2cc(O)c(O)c(O)c12	–	–	–	–	–	13µM
COc1cccc(Cn2c(=O)c3ccccc3n3nc(C)cc23)c1	50µM	–	–	–	–	–
NS(=O)(=O)c1ccc(NCCCn2ccnc2)c([N+](=O)[O-])c1	–	–	–	–	–	–
CCN(CC1CCCN(CCc2cccc(F)c2)C1)C(=O)c1ccc(CSC)o1 (stereo not given)	–	–	–	-84	–	–
COc1ccc(C(=O)C2CCCN(C(=O)COc3ccc(C(C)=O)cc3)C2)cc1F (stereo not given)	–	–	–	–	–	–
CC(C)N1C(=O)S/C(=C/c2ccc(Sc3nc4ccccc4[nH]3)o2)C1=O	–	-130	–	–	–	–
O=C(c1cc(C2CC2)on1)N1CCN(c2ccccc2)CC1	–	–	–	–	–	–
COc1cc(NC(=O)c2ccc(-c3ccc(F)c(F)c3)c3ccoc23)cc(OC)c1OC	–	·	–	·	–	–
C[C@@]12C(=O)Nc3ccc(Br)cc3C(=O)N1[C@H]1c3cc(Cl)ccc3OC[C@@H]1[C@@H]2c1ccccc1	–	–	–	-74	–	–
CCCCC(=O)Nc1ccc(C(=O)NNC(=O)c2ccco2)cc1	–	-154	–	–	–	–
SMILES	EPAC2 antag	hERG WT inh	EPAC1 ag	KCNH2 3.1 block	EPAC2 agonist	EPAC1 antagonist
COc1ccc(OC)c2c1C(=O)C(Cl)=C(Cl)C2=O	–	–	–	–	–	–
Cc1ccccc1-c1ccc(C(=O)NCc2ccccc2)o1	–	–	–	–	–	–
COC(=O)c1cc(S(=O)(=O)N(C)C2CCCCC2)c[nH]1	–	–	–	-120	–	–
Cc1ccc(NS(=O)(=O)c2ccc(NC(=O)CSc3ccc(Cl)cc3)cc2)c(C)c1	–	–	–	–	–	–
CCOc1c(O)ccc(/C=C2\SC(=S)NC2=O)c1[N+](=O)[O-]	56.2µM	–	–	–	–	–
CN1\C(=C/C=C/C=C/C=[N+](C)C)C(C)(C)c2ccccc21	–	·	56µM	–	–	–
CCCn1ncc(CN2CCC(n3nccc3NC(=O)c3ccccc3OC)CC2)c1C	–	?	–	-95	–	–
CC(C)(Sc1ccc(CCN(CCCCC2CCCCC2)C(=O)NC2CCCCC2)cc1)C(=O)O	56.2µM	–	–	–	–	–
Cc1ccc(C2=NN(C(=O)CNCCO)C(c3cccs3)C2)cc1 (stereo not given)	–	–	–	–	–	–
Cc1cc(Oc2cccc3c2S(=O)(=O)N(C2CCCC2)CC(COCc2ccccc2)O3)cc(C)c1C (stereo not given)	–	–	–	–	–	–
Cc1ccc(C(=O)c2c3ccc(C(F)(F)F)cc3[n+]([O-])n2CCCN)cc1	–	–	–	-85	–	–
CCCCCCCC(=O)N/N=C/c1cccnc1	–	–	–	–	–	–
OCC1(CCOc2ccccc2)CCN(CC2=Cc3cc(Cl)ccc3OC2)CC1	–	–	–	-72.1	–	–
CC1CCc2c(sc3nc(SCC(=O)O)n(-c4ccccc4)c(=O)c23)C1 (stereo not given)	–	–	?	–	–	89µM
CCCCc1ccc(NC(=O)C(=O)NCCN2CCN(C(=O)c3ccc([N+](=O)[O-])cc3)CC2)cc1	–	?	–	-101	–	–
CN1C(=O)c2cccc3c(Cl)ccc(c23)C1=O	–	–	–	–	–	–
COc1ccc(/C=N/Nc2ccc(C(=O)O)cc2)cc1Br	56µM	–	–	–	–	–
COc1ccccc1C1CCN(Cc2ccc3ccccc3c2)CC1	–	-209	–	-188	–	?
C=CCSc1nc(-c2ccccc2)c(C#N)c(=O)[nH]1	–	–	–	–	–	–
CCOC(=O)c1c(S(=O)(=O)NCC(=O)Nc2ccc(OC)cc2)c(C)n(C)c1C	–	–	–	-162	–	–
CCc1ccc(NC(=O)[C@@H](NC(=O)[C@@H]2Cc3ccccc3CN2)C(C)CC)cc1 (stereo not given in full)	–	–	–	–	–	–
O=C(NCCC1=CCCCC1)C1CCN(S(=O)(=O)N2CCOCC2)CC1	–	–	–	-71	–	–
CCOC(CNc1ncnc2sc(-c3ccccc3)cc12)OCC	–	–	–	–	–	–
